UCHL1 block: human UCHL1 deubiquitinase inhibition. P09936. purified UCHL1, Ub-rhodamine cleavage fluorescence. inhibition, % at 20 µM. actives 0.2% (n = 47,000). AID 1645859
Target sequence (P09936 whole entry, looked up): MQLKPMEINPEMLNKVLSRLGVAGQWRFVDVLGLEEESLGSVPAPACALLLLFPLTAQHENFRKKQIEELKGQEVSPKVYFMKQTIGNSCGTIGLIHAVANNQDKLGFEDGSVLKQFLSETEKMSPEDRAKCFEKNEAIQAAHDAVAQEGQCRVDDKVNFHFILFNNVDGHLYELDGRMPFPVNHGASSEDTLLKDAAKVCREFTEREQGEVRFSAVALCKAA
USP10 inh: blocks human USP10 ubiquitin-rhodamine cleavage; actives 1.1% (n = 47,000); inhibition, % at 20 µM; AID 1645856; purified USP10, Ub-rhodamine fluorescence, 60 min; Q14694
USP30 inh: inhibitors of human USP30 deubiquitinase. inhibition, % at 25 µM. purified USP30, Ub-rhodamine cleavage fluorescence. actives 5.3% (n = 47,000)
USP8 block: blocks human USP8 ubiquitin-rhodamine cleavage; P40818; purified USP8, Ub-rhodamine cleavage fluorescence, 30 min; inhibition, % at 20 µM; actives 4.2% (n = 47,000); AID 1645853
USP17 inh: human USP17-like deubiquitinase inhibition; A8MUK1; purified USP17, Ub-rhodamine cleavage fluorescence, 3 h; inhibition, % at 50 µM; actives 6.5% (n = 47,000)
USP7 block: inhibitors of human USP7 deubiquitinase. Q93009. purified USP7, Ub-rhodamine cleavage fluorescence. inhibition, % at 20 µM. actives 0.3% (n = 47,000). AID 1645854
* = called active by the depositor; x = no result shown. Only some compounds are listed: those with a hit (about 13% of all), similar ones and a draw of the others. Cut-off read from the data, not from the text of the source: active = inhibition above about 30%; inactive = the rest.

SMILES | UCHL1 block | USP10 inh | USP30 inh | USP8 block | USP17 inh | USP7 block
CC(C)c1cc(N2CCC(C(=O)O)CC2)nc(-c2ccccn2)n1 | -1 | 2 | 2 | 2 | -3 | 0
Cc1ccc(-c2nc(CNC(=O)C3CC3c3ccccc3)no2)cc1 (configuration not stated) | -3 | -1 | -162 | -8 | -21 | 0
CC(Sc1nnc(-c2ccccc2F)n1Cc1ccccc1)C(=O)N1CCc2ccccc21 (configuration not stated) | 5 | 6 | 42* | 17 | 24 | -2
CCOc1c(CC)cnc2c1c(=O)n(CC(=O)NCc1ccc(F)cc1)c(=O)n2C | 0 | 1 | 17 | 7 | 5 | 4
Cn1cnc2c(C(=O)NC3CCCCCC3)nn(-c3ccccc3)c2c1=O | -8 | -3 | -67 | -9 | -29 | -7
CN(Cc1ccccc1)S(=O)(=O)c1ccc(C(=O)Nc2ccc3c(c2)OCO3)cc1 | 3 | 15 | 19 | 3 | 6 | 13
Brc1ccc(-c2cn3c4ccccc4n(CCN4CCCCC4)c3n2)cc1 | 0 | -6 | 18 | 48* | 20 | -3
O=C(CCCCn1c(=O)[nH]c2ccccc2c1=O)Nc1cccc(Cl)c1 | 0 | 20 | 20 | 81* | 80* | 30*
O=C(CSc1cn(CC(=O)N2CCCCC2)c2ccccc12)Nc1ccc2c(c1)OCO2 | 0 | 1 | 18 | -25 | 8 | 4
COC(=O)c1ccc(CNC(=O)COC(=O)c2cc(-c3ccccc3)nc3ccccc23)cc1 | 2 | 20 | 47* | 15 | 9 | 5
Nc1c(-c2nc(-c3ccc4c(c3)OCO4)cs2)nnn1-c1ccccc1 | 2 | -1 | 15 | 34* | 65* | 14
c1ccc(CNc2ccc(-c3ccccc3)nn2)cc1 | 4 | 10 | 45* | 57* | 28 | 8
NS(=O)(=O)c1ccc(NS(=O)(=O)c2ccc(NC(=O)Nc3ccc(Cl)cc3)cc2)cc1 | 8 | 27 | 49* | 23 | 41* | 11
O=C(Oc1ccccc1Br)c1cc(-c2ccc3c(c2)OCCO3)on1 | -4 | -7 | 33* | 52* | 21 | -74
CCCC(=O)N1CCC2(CC1)Nc1ccccc1NC2=O | 9 | -2 | -13 | 87* | 70* | -5
COc1ccc(NC(=O)Cc2csc(NC(=O)c3ccco3)n2)cc1Cl | -5 | -4 | 26 | 24 | 49* | -6
CC(C)[C@@H](NC(=O)C1CCN(C(=O)[C@H](N)Cc2ccccc2)CC1)C(=O)NCc1ccccc1F | 1 | -5 | 43* | -3 | 12 | -3
CCOc1ccccc1NC(=O)Nc1ccccc1OCc1cc(=O)n2cccc(C)c2n1 | 0 | -3 | 23 | -11 | 23 | 3
Cc1ccc(CNC(=O)C2CCN(S(C)(=O)=O)c3cc(C)ccc3O2)cc1 (configuration not stated) | 3 | 2 | 15 | 17 | 8 | 0
CC(C)C[C@H](NC(=O)N1CCn2c1nc1ccccc12)C(=O)NCCc1ccccc1 | 0 | 0 | -5 | -5 | -14 | -27
Cc1ccc(C(=O)/C=C/c2ccc3c(c2)OCCO3)c(OCc2ccccc2)c1 | 7 | 5 | -179 | -74 | x | 16
COc1ccc(C(=O)COC(=O)c2ccccc2NS(=O)(=O)c2ccc(O)c([N+](=O)[O-])c2)cc1 | 5 | 63* | 47* | 62* | 74* | 24
C[C@@H]1CO[C@@H]2C3=C(C(=O)C=CC3=O)[C@H]3OC(=O)[C@@H]4CCC5[C@@H]1CCC52C34 (some centres not stated) | 11 | 34* | 59* | 34* | 80* | -34
COc1ccccc1NC(=O)Cn1cc(C(=O)c2ccc(C)cc2)c(=O)c2cc(C)ccc21 | 3 | 0 | 25 | 17 | 15 | 8
O=C1C(NS(=O)(=O)Cc2ccccc2F)CCN1c1ccccc1 (configuration not stated) | -1 | 2 | 9 | 10 | 12 | 2
SMILES | UCHL1 block | USP10 inh | USP30 inh | USP8 block | USP17 inh | USP7 block
COc1cccc(CNC(=O)CCc2nnc3c(=O)n(-c4cccc(F)c4)ccn23)c1 | -3 | -2 | 5 | -19 | 9 | -2
CCCCC(=O)Nc1cc(=O)[nH]c2nc(Cc3ccccc3)nn12 | -1 | 4 | 0 | 1 | 5 | 2
O=C(COc1ccccc1)Nc1cnc(-c2ccc(Cl)cc2)nc1 | 0 | 3 | 12 | 78* | 31* | -1
COc1cc(-n2c(=O)c3ccccc3n(CC(=O)NCCc3ccccc3)c2=O)cc(OC)c1OC | 0 | 0 | 35* | 26 | 17 | 4
Cc1ccc2c(-c3csc(N)n3)c(C)[nH]c2c1 | -51 | -9 | -377 | -63 | -67 | -29
Cc1ccc(C(=O)NCc2ccc(C(=O)Nc3ccccc3C)o2)cc1 | 1 | 0 | 1 | -6 | -6 | 5
O=S(=O)(NCc1csc2ccc(Cl)cc12)c1ccc(Cl)cc1 | -35 | -8 | 0 | -8 | 17 | -24
COc1ccc(-c2cc(C(=O)N3CCCC3)[nH]n2)cc1S(N)(=O)=O | 0 | 0 | -14 | -8 | -18 | 3
O=S1(=O)CCN(Cc2c(F)cccc2F)c2c(F)nc(N3CCOCC3)c(F)c21 | 9 | 6 | 3 | 93* | 67* | -5
Cc1ccccc1CNC(=O)N1C[C@H]2C[C@H]3[C@](C1)(CN(C)S3(=O)=O)O2 | 1 | 0 | 9 | -46 | -2 | 4
COc1ccccc1OCC(=O)Nc1ccc2c(c1)Sc1ncccc1C(=O)N2C | -8 | -5 | -20 | 5 | 8 | -4
COc1ccc(S(=O)(=O)N2CCN(c3ccnc4cc(Cl)ccc34)CC2)cc1 | 6 | 4 | 33* | 0 | 1 | 1
CC(=O)c1ccc(N2CCN(c3cccc(Cl)c3)CC2)s1 | -7 | -7 | -272 | -17 | -54 | -14
Cc1nc(C2COCCN2C(=O)c2cnc3ccccc3c2)cc(=O)[nH]1 (configuration not stated) | 0 | -1 | -35 | -6 | -10 | -1
COc1ccc(OC)c(NC(=O)c2cc3c(CO)cnc(C)c3oc2=O)c1 | 2 | -1 | 44* | -13 | 33* | 1
CC(=O)Nc1ccc(S(=O)(=O)NCc2ccc(C(=O)NCCc3ccc(Cl)cc3)cc2)cc1 | 6 | 17 | 96* | 4 | 17 | 8
O=C(NCc1csc(-c2ccccc2)n1)c1ccccc1F | 2 | 2 | 3 | 9 | 7 | 0
CC1=C[C@H]2N(c3ccc(C)cc31)[C@H](C(=O)c1cccs1)[C@@H](C(=O)c1ccc(F)cc1)[C@]21C(=O)Nc2ccccc21 | 2 | 1 | -72 | 78* | 59* | 8
CCCCCCCc1cc(O)cc(OC(=O)c2c(CCCCCCC)cc(O)cc2O[C@H]2O[C@H](C(O)CO)[C@@H](O)[C@@H]2O)c1 (some centres not stated) | 15 | 12 | -33 | 0 | 40* | -4

Bioassay records: PubChem BioAssay, Buhrlage Lab, Dana-Farber Cancer Institute and Novartis Institutes for BioMedical Research (Cambridge, Mass)
